Bioassay records from PubChem.
This is a sample that favours compounds with a hit; in the whole collection about 7.9% have one here.
HCV inhibitor = HCV inhibition | actives 3.4% (n = 340,000) | Potency, µM (doses to about 41.8 µM), for the others: top-dose activity change, negative = inhibition, hits mostly inhibitors | Huh7.5.1 HCVcc-Cre infection, luciferase reporter, 44 h | AID 651820; active = well fitted inhibition curve with a large enough effect; inconclusive = small, poorly fitted or top-dose-only effect, or another doubt; inactive = no such curve, though single readings can be large or run the other way; note: potency is the fitted concentration of half-maximal effect
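Luciferase read-out (15 sec integration) after a 15 min room-temperature substrate step quantifies HCVcc-Cre infection. Cells, 1,000 per well, had compound added 4 h post-plating, then virus at ~0.5 moi, and were cultured 44 h.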
FMDV antiviral = foot and mouth disease virus antiviral activity. Potency, µM (top dose mostly 57.9 µM), inactives show top-dose activity change, negative = inhibition, most hits filed as inhibitors. AID 1159524. FMDV antiviral cell-based qHTS. actives 1.2% (n = 410,000); calls by dose curve; tested in HEK293T cells; note: read-out not given here; potency is the fitted concentration of half-maximal effect; nearly all actives have a fitted effect of over 45% in size
MARV entry inh = Marburg virus entry inhibition; actives 1.8% (n = 300,000); Potency, µM (titrated, usually from 37.8 µM), inactives show at the top dose activity change, negative = inhibition, hits mostly inhibitors; Marburg virus pseudotyped entry inhibition, cell reporter; AID 540276; calls by dose curve; tested in HEK293 cells; note: potency is the fitted concentration of half-maximal effect
LASV entry inh = blocks Lassa virus binding to or entry into cells; Potency, µM (doses to about 37.9 µM), inactives show at the top dose activity change, negative = inhibition, usual class: inhibitors; AID 540256; actives 1.2% (n = 300,000); Lassa virus pseudotype entry inhibition, cell reporter; calls by dose curve; tested in HEK293 cells; note: potency is the fitted concentration of half-maximal effect; nearly all actives have a fitted effect of over 50% in size
HCMV inh = blocks human cytomegalovirus replication. activity change, negative = inhibition, % at 57.5 µM. actives 4.5% (n = 410,000). AID 1259415. HFF cells, HCMV-luciferase reporter, 72 h; hits give low values; in the data active = activity change below about -60%; inconclusive = no clear call, values can overlap the other calls; inactive = above about -39%
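HFF cells seeded 16 h at 37C, treated with compounds, infected with luciferase-reporter HCMV at MOI 1 PFU/cell; luciferase read at 72 h post infection, normalized to buffer-only and Salinomycin controls.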
An asterisk follows results filed as active; ? = inconclusive; · = no result shown; [ ] = remark or other dose. % is set by controls: 0 for no effect and ±100 for the full control effect.

SMILES	HCV inhibitor	FMDV antiviral	MARV entry inh	LASV entry inh	HCMV inh
Cc1ccc(NS(=O)(=O)c2cccc(C(=O)N/N=C/c3c(C)nn(-c4ccccc4)c3N3CCCC3)c2)c(C)c1	13µM*	-17%	-44%	?	33
CCC(=O)OCc1cnc(C)c2oc(=O)c(C(=O)Nc3ccc(CC)cc3)cc12	·	-13%	·	5%[46.1 µM]	0
Cc1nc2ccccn2c1C(=O)/C=C/c1ccc(F)cc1	-5%	-21%	-28%	?	79
COc1ccc(NS(=O)(=O)c2ccc3oc(SC(C)C(N)=O)nc3c2)cc1 (stereo not given)	10µM*	-23%	?	?	·
CCN1C(=NCc2cccc(Cl)c2)NC(c2cccc(C(F)(F)F)c2)C(C(=O)OC)=C1C (stereo not given)	·	·	-25%[14.2 µM]	-42%[14.3 µM]	·
COc1ccc(-n2c(-c3ccco3)nc3c(cnn3-c3ccccc3Cl)c2=O)cc1	·	?	-18%[46.1 µM]	?	?
Cc1nn(-c2ccccc2)c(C)c1NC(=O)COC(=O)c1cc([N+](=O)[O-])ccc1NCCO	22µM*	-26%	?	?	-21
CCOC(=O)c1ccc(NC[C@@H](O)COc2ccccc2)cc1	·	·	-2%[46.1 µM]	·	·
N#Cc1ccc(C(=O)Nc2cc(-c3ccccc3)nn2-c2ccccc2)cc1	10µM*	-22%	·	·	-8
COC(=O)N[C@H](CC(C)=O)c1cccc(F)c1	·	·	-7%[14.2 µM]	·	·
Nc1nc(SCc2ccc([N+](=O)[O-])cc2)c2ncn([C@@H]3O[C@@H](CO)[C@@H](O)[C@H]3O)c2n1	·	·	-5%	·	·
CC(=O)c1ccc(OCCCOc2cccc3cccnc23)cc1	-13%	-8%	·	·	17
N=c1n(CCN2CCCC2)c2ccccc2n1CC(O)c1ccco1 (stereo not given)	?	-2%	?	?	-22
CCOC(=O)COc1ccc([N+](=O)[O-])cc1-c1ccnc2cc(-c3ccc(Cl)cc3)nn12	·	-16%	8%[46.1 µM]	0%[46.1 µM]	24
O=C(NC1CCCC1)C(c1ccncc1)N(Cc1ccccc1)C(=O)c1ccc(-c2ccccc2)[nH]1 (stereo not given)	?	-3%	?	?	-12
CCN(CC)c1ccc(NC(=O)c2ccco2)c(C)c1	-13%	11%	14%	?	-5
CN1OC(C)(CC(=O)NCc2ccccc2)N=C1c1ccccc1Cl (stereo not given)	·	·	·	·	-4
CCN(CC)C(=O)Cn1c(=O)n(-c2ccc(Cl)cc2)c(=O)c2c3c(sc21)CCC3	·	-3%	19%[46.1 µM]	-13%[46.1 µM]	-26
COc1ccc(Cl)cc1NC(=O)CCS(=O)(=O)c1cccc2nonc12	·	4%	24%[46.1 µM]	4%[46.1 µM]	-86*
Cc1ccc(/C=C/c2nc3ccccc3c(=O)[nH]2)cc1	12%	16µM*	·	·	47
O=C(NCc1ccc(F)cc1)c1ccc2c(c1)N(Cc1c(F)cccc1Cl)C(=O)CS2	·	?	?	10%[46.1 µM]	-2
COc1ccc(S(=O)(=O)NCCc2csc3nc(-c4ccccc4)nn23)cc1OC	·	40%	·	9%[46.1 µM]	13
Cn1c(-c2ccccc2)nc2cnc(Nc3cccc(OC(F)(F)F)c3)cc21	·	·	·	·	-79*
Cc1ccc(NC(=O)c2ccc([N+](=O)[O-])o2)cc1S(=O)(=O)N1CCOCC1	10µM*	-25%	?	?	-95*
COc1ccc(NC(=O)CC2Nc3ccccc3NC2=O)cc1 (stereo not given)	·	15%	·	9%[46.1 µM]	21
SMILES	HCV inhibitor	FMDV antiviral	MARV entry inh	LASV entry inh	HCMV inh
O=C(CCCN1C(=O)c2cccc3cccc(c23)C1=O)N1CCN(c2ccccc2)CC1	?	?	8%	-10%	?
CCCCN1C(=O)/C(=C/C=C2\N(C)c3ccccc3C2(C)C)SC1=S	·	·	-1%	·	·
Cc1cc(F)ccc1NC(=O)CCCN(C)S(=O)(=O)c1ccc(F)cc1	-28%	-14%	4%[46.1 µM]	?	24
CCCCCC(=O)Nc1ccc(N2CCN(CC)CC2)c(Cl)c1	22µM*	?	2%	-1%	60
O=C(Nc1ccc(Br)cc1F)C(NS(=O)(=O)c1cccc2nsnc12)c1ccccc1 (stereo not given)	·	37%	-32%[46.1 µM]	?	6
CSCc1nc2sc(C(=O)Nc3nc(C)cs3)c(C)c2c(=O)[nH]1	11µM*	41%	?	27%[46.1 µM]	44
CN(C)c1cc[n+](Cc2c(Cl)cccc2Cl)cc1	?	?	?	?	-87*
Cc1ccccc1C(=O)Nc1cccc(-c2cn3ccccc3n2)c1	14µM*	?	?	?	-28
O=C(CSCC(=O)N1CCOCC1)Nc1nc(-c2ccc3c(c2)OCO3)cs1	-22%	16%	·	·	95
CCOC(=O)C1CCN(C(=O)CCCn2c(=O)c3cccn3c3cccnc32)CC1	1%	-3%	-12%[46.1 µM]	1%[46.1 µM]	?
COC1=C(Nc2ccc(O)cc2)C(=O)c2ccccc2C1=O	?	-9%	?	?	-14
Cc1ccc(C2CC(=O)Nc3c2c(C)nn3-c2nc(C)cc(C)n2)c(C)c1 (stereo not given)	·	0%	-26%[46.1 µM]	6%[46.1 µM]	9
COc1ccc([N+](=O)[O-])cc1NC(=S)Nc1ccccc1	4%	-24%	5%	9%	44
CC(C)Cc1nn2c(=O)cc(COC(=O)c3ccc4c(c3)OCO4)nc2s1	·	-14%	·	14%[46.1 µM]	1
O=C(NC1CCCCC1)N1CCC(c2nc(-c3ccc(S(=O)(=O)N4CCCC4)cc3)no2)CC1	?	?	-3%	10µM*	-62*
Cc1cc(S(=O)(=O)Nc2cc3c(cc2N2CCOCC2)n(C)c(=O)n3C)ccc1F	·	-5%	-7%[46.1 µM]	?	29
COc1ccccc1-c1nnc(C2CCN(C(=O)c3ccc(C)cc3)CC2)o1	·	2%	?	4%[46.1 µM]	1
O=C(NC12CC3CC(CC(C3)C1)C2)c1ccc(COc2ccc(Cl)cc2[N+](=O)[O-])o1	8.9µM*	?	?	?	·
COc1ccc(CNCCC(c2ccc(F)cc2)c2ccc(OC)cc2)cc1 (stereo not given)	?	-10%	11µM*	13µM*	-22
CC(C)OCCCn1c(=O)c2ccccc2n2c(CCC(=O)N3CCN(c4ccccn4)CC3)nnc12	?	-21%	·	·	-32
CCOC(=O)c1nn(-c2ccc(F)cc2)c(C)c1C(C)=O	8%	-5%	-13%	-5%	-79*
O=c1c(Br)ccc(Br)cc1Br	?	20µM*	4.5µM*	?	-77*
COc1ccc(N(CC(O)Cn2nnc3ccccc32)S(=O)(=O)c2ccc(C)cc2)cc1 (stereo not given)	11%	·	?	-42%	-62*
